Assay outcomes from PubChem BioAssay.
Most compounds without a hit are left out; they make up all but 3.1% or so of the library.
Rin1-Abl PPI inh: human Rin1-Abl interaction inhibition | P00519+Q13671 | TR-FRET Rin1/Abl binding, biochemical | inhibition, % at 7.35 µM | actives 0.4% (n = 360,000); in the data active = inhibition above about 5%, passing the limit was not always enough
Neddyl block: cullin neddylation inhibition. TR-FRET cullin neddylation, biochemical. calls only at 25 µM. actives 0.58% (n = 360,000). AID 651699; in the data active = inhibition above about 36%
Target sequence (P61081 whole entry, looked up): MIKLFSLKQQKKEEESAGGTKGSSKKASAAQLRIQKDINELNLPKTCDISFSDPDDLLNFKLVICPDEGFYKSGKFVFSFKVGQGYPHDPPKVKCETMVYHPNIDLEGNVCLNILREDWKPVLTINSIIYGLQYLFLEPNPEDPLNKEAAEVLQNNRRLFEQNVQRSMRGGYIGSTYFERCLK
Target sequence (Q13564 whole entry, looked up): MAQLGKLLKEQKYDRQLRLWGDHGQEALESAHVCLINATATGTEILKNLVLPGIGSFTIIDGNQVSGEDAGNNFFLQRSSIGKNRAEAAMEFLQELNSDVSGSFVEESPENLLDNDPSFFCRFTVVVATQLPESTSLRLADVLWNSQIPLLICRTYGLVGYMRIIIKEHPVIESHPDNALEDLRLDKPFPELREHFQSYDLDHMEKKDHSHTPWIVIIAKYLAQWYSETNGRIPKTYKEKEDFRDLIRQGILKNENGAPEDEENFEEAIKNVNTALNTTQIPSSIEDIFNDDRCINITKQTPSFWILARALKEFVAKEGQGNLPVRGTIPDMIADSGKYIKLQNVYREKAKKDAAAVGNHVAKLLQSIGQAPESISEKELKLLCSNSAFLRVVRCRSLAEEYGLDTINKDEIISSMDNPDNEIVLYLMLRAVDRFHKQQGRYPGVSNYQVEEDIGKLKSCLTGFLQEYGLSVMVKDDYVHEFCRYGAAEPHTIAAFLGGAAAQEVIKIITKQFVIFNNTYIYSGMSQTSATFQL
UHRF1 binding: blocks human UHRF1 binding to methylated DNA; AID 687016; UHRF1 binding to methylated oligo, TR-FRET; inhibition, % at 4.4 µM; actives 0.75% (n = 370,000); in the data active = inhibition above about 21%;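 note: UHRF1 SRA domain binding a hemimethylated CpG hairpin DNA probe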
proKLK7 act: activators of human kallikrein-7 zymogen; purified proKLK7, EDANS-DABCYL substrate fluorescence; 100% is mature enzyme control, 0% vehicle; actives 0.9% (n = 370,000); P49862; activation, % at 7 µM;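 active = activation above the mean of all tested compounds plus 3 SD, computed per campaign excluding outliers beyond control limits, cut at about 13% in these data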
LEDGF integ inh: blocks HIV-1 LEDGF/p75-dependent DNA integration; actives 0.64% (n = 370,000); AID 743269; TR-FRET IN-LEDGF/p75 DNA integration, Eu/Cy5; inhibition, % at 3.7 µM;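 active = inhibition above the screen-wide mean plus 3 SD, cut at about 13% in these data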;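 note: signal is the Cy5 over europium emission ratio at 671 and 618 nm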
MBD2 DNA inh: inhibitors of human MBD2 binding to methylated oligonucleotide. Q9UBB5. TR-FRET. inhibition, % at 4.4 µM. actives 0.31% (n = 370,000). AID 686964; in the data active = inhibition above about 13%
Each line names hits and unclear results; the compound was inactive in the other large screens.

CSc1nc(Sc2ccccc2Cl)c2ccccc2n1	none
COc1ccccc1N1CCN(C(=O)COc2cc(C)cc(C)c2)CC1	UHRF1 binding 28
CC(=O)N=C1SC2CS(=O)(=O)CC2N1c1c(Cl)cccc1Cl (stereo not drawn)	UHRF1 binding 24
COc1ccc(CCNC(=O)CCCc2ccccc2)cc1OC	none
CCOC(=O)C1C(c2cccc(F)c2)NC(=S)NC1(O)C(F)(F)F (stereo not drawn)	UHRF1 binding 29
Cc1ccc(Cc2ccccc2C(=O)O)cc1	none
COc1ccc(-n2c3c(cc(C#N)c2=O)C(=O)CCC3)cc1	none
O=C(CN1C(=O)/C(=C/c2ccco2)SC1=S)Nc1ccc(O)c(C(=O)O)c1	UHRF1 binding 58, LEDGF integ inh 47
CCOC(=O)c1oc2ccc(CNC(C)(C)C)c(Cl)c2c1C	UHRF1 binding 97
COC(=O)c1c[nH]c(=O)c2ccccc12	none
O=C(C[C@H]1CC[C@@H]2[C@H](COC[C@@H](O)CN2Cc2cccc(F)c2)O1)NCC1CCCCC1	none (no result: Rin1-Abl PPI inh)
CC(N)c1csc(Nc2ncccn2)n1 (stereo not drawn)	none
Cc1cc(=O)oc2cc(OCC3CC(c4ccc(Br)cc4)=NO3)ccc12 (stereo not drawn)	none
COC(=O)C(C(=O)OC)[C@H]1C=C[C@@H](C(=O)NS(=O)(=O)c2ccc(C)cc2)N(C(C)=O)C1	none (no result: Rin1-Abl PPI inh, Neddyl block)
CCn1cc(C(=O)O)c(=O)c2cc(F)c(N3CCN(C(=S)NC(=O)c4ccc(Br)cc4)CC3)cc21	none
CC1(C)CC(=O)N(c2ccc(Cl)c(Cl)c2)C(=O)C1	none
CCOP(=O)(OCC)C(C#N)=C1SCN(c2ccccc2)CS1	none
COC(=O)C12C=C3CC(c4ccc(C)s4)=C3C(=O)N1Cc1[nH]c3ccccc3c1C2 (stereo not drawn)	none (no result: Rin1-Abl PPI inh, Neddyl block)
Cc1ccc(-n2c(N)c(-c3nc4ccccc4n3C)sc2=S)cc1	none
Cc1nc(C)c(CCNC(=O)c2ccccc2Br)s1	UHRF1 binding 21
Cc1ccc(NC(=O)CSc2ncc3ccccn23)cc1	none
O=c1cc2oc3cc(O)c(O)cc3c(-c3ccccc3O)c-2cc1O	Rin1-Abl PPI inh 67 (no result: UHRF1 binding, proKLK7 act, LEDGF integ inh, MBD2 DNA inh)
CC(=O)NC(c1ccc(F)c(F)c1)c1nc(-c2cnn(C)c2)cs1 (stereo not drawn)	none
CC(C)(C(=O)N1CCC1(C)C(=O)NS(=O)(=O)c1ccc(C#N)cc1)c1ccccc1 (stereo not drawn)	none
Cc1ccc(S(=O)(=O)NC2CCCCC2)cc1C(=O)N1CCC(C(N)=O)CC1	UHRF1 binding 67
O=C(Nc1ccc(Cl)cc1Cl)c1ccc(Br)o1	none
Cn1c(N)c(-c2nc3cccnc3n2C)sc1=S	UHRF1 binding 24 (not shown: Neddyl block)
O=C(CCc1ccccc1)N[C@@H]1c2ccccc2CC[C@H]1OCc1ccccc1	UHRF1 binding 23
O=c1oc2ccccc2c(NCCO)c1[N+](=O)[O-]	UHRF1 binding 41
C[C@@H]1CN(c2c(F)c(F)c3c(=O)c(C(=O)O)cn(C4CC4)c3c2F)C[C@H](C)N1	Neddyl block active
COc1cccc(/C=C/C(=O)OCC(=O)NCc2ccco2)c1OC	none
CCCCCC(=O)N/N=C/c1ccc(N(C)C)cc1	Neddyl block active
O=S(=O)(c1ccc2c(c1)OCCO2)N1CCN(S(=O)(=O)c2c(F)cc(F)cc2F)CC1	UHRF1 binding 29
Cc1cc(N/N=C/c2ccccc2O)nc(N2CCOCC2)n1	none
COc1ccc(NC(=O)CS(=O)(=O)c2ccccc2Cl)cc1	none
NC(=O)C1CCN(C(=O)c2ccc3ncsc3c2)CC1	none
Cc1ccc2c(c1)-c1cc(C)nn1C(c1ccc3c(c1)OCO3)N2 (stereo not drawn)	none (not shown: Neddyl block)
Cc1ccc(S(=O)(=O)NC2=NCN(CCOC(=O)c3ccc([N+](=O)[O-])cc3)CN2)cc1	UHRF1 binding 60
C[C@H]1CN([C@@H](C)CO)S(=O)(=O)c2ccc(C#Cc3cccnc3)cc2O[C@@H]1CN(C)C(=O)Nc1ccc2c(c1)OCO2	UHRF1 binding 22
COc1ccc(CCNC(=O)Cc2ccc(Cl)cc2)cc1OC	none
CC(C)C(=O)Nc1cccc(N2CCN(CCCN3C(=O)C4CCCCN4C3=O)CC2)c1 (stereo not drawn)	UHRF1 binding 23
Oc1ccccc1C=NC(N=Cc1ccccc1O)c1ccccc1O (stereo not drawn)	none (no result: Rin1-Abl PPI inh, Neddyl block)
COc1ccc(N2CCN(CCNS(=O)(=O)c3ccc(Br)s3)CC2)cc1	none (no result: Rin1-Abl PPI inh, Neddyl block)
CC(C)CCN(CCC(C)C)C(CO)(CO)CO	UHRF1 binding 22
O=C(OCC(=O)N1CCCCCC1)c1ccc(F)cc1F	none
COC(=O)NC1CC2C=CC1C1C=CC21 (stereo not drawn)	none
O=C(O)c1ccc(N/N=C/c2cn(Cc3ccccc3F)c3ccccc23)cc1	Neddyl block active
Cc1ccc(N2C(=O)c3ccccc3C2Nc2ccc(S(=O)(=O)N3CCOCC3)cc2)nc1 (stereo not drawn)	none
COC(=O)c1ccc(C(=O)OC)c(=O)[nH]1	Neddyl block active
CN1CCN(CCCCOc2ccc(Br)cc2)CC1	none
COc1ccc(CN2CC(C(=O)NCCCN3CCN(C)CC3)CC2=O)cc1 (stereo not drawn)	MBD2 DNA inh 18
O=C(Cn1nc(C(F)(F)F)cc1C1CC1)NCc1ccccc1F	UHRF1 binding 21
CCOCc1nnc(NC(=O)CS(=O)(=O)c2ccc(C)cc2)s1	UHRF1 binding 26
O=C(c1coc(=O)c(Br)c1)N1CCC(C(O)(c2ccccc2)c2ccccc2)CC1	Neddyl block active
Cc1cc(NC(=O)CCC(=O)N(C(C(=O)NC(C)(C)C)c2ccccc2Cl)C(C)(C)C)no1 (stereo not drawn)	UHRF1 binding 25
Cn1ncc([N+](=O)[O-])c1C(=O)NC1CCCCC1	none
Nc1ccc(C#Cc2ccc3c(=O)c4ccccc4oc3c2)cc1	UHRF1 binding 23
CCCCNC(=O)c1nc(-c2cccs2)oc1-c1ccc(Cl)cc1	none (not shown: Rin1-Abl PPI inh, Neddyl block)
COc1cc(OC)cc(C(=O)NC(=S)NNC(=O)[C@H]2C[C@@H]2c2ccccc2)c1	Neddyl block active
O=C(O)c1ccccc1NS(=O)(=O)c1ccc(NN=Cc2ccccc2F)c([N+](=O)[O-])c1	UHRF1 binding 33
COc1ccc(OC)c(CCNC(=O)C2CCN(c3ncnc4c3nc3n4CCCCC3)CC2)c1	UHRF1 binding 26
CCc1ccc(NC(=O)C(=O)NCC(O)c2ccccc2)cc1 (stereo not drawn)	UHRF1 binding 52
O=C(NCCc1ccccc1)c1cc(-c2ccco2)on1	none
